{"source": "PubChem BioAssay (NCI)", "note": "The panel holds about 83,000 compounds, 20% with a hit somewhere; the sample as a whole holds those more often.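 Percent growth is the endpoint: 0 to 100 indicates growth inhibition (40 means 60% inhibition), 0 means no net growth, and negative values indicate cell death.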 Active and inactive are the calls of the source. How the source made its calls: active means growth percent below 10; inactive means the rest."}
{"test_system": "HL-60(TB) leukemia", "assay": "NCI-60 one-dose screen, 48 h (100 = growth as untreated, 0 = no growth, -100 = all killed)", "conditions": "10 µM unless noted"}
{"smiles": "COc1cc(-c2cc(C(=O)N3CCN(C(=O)c4ccccc4NCc4ccco4)CC3)nc3cc(-c4ccccc4)nn23)cc(OC)c1OC", "growth": "11.6% (inactive)"}
{"smiles": "CC(C)=CCC[C@](C)(O)[C@H]1CC[C@]2(C)[C@@H]1CC[C@@H]1[C@@]3(C)C/C(=C/c4cccc([N+](=O)[O-])c4)C(=O)C(C)(C)[C@@H]3CC[C@]12C", "growth": "68.4% (inactive)"}
{"smiles": "O=C1c2ccccc2C(=O)c2c([N+](=O)[O-])ccc(Cl)c21", "growth": "111% (inactive)"}
{"smiles": "C/C=C/CC(C)C(O)C1C(=O)NC(CC)C(=O)N(C)CC(=O)N(C)C(CC(C)C)C(=O)NC(C(C)C)C(=O)N(C)C(CC(C)C)C(=O)NC(C)C(=O)NC(C)C(=O)N(C)C(CC(C)C)C(=O)N(C)C(CC(C)C)C(=O)N(C)C(C(C)C)C(=O)N1C", "note": "(stereo not given)", "growth": "-9.23% (active)"}
{"smiles": "CCN(CC)CCCNc1nccc2ccc(Cl)cc12", "growth": "99.4% (inactive)"}
{"smiles": "COc1cc(OC)c(NC(=O)C(Sc2nc(C)cc(C)c2C#N)c2ccccc2)cc1Cl", "note": "(stereo not given)", "growth": "94.1% (inactive)"}
{"smiles": "N#C/C(=C\\c1cccc2cnccc12)N1N=NC2C=CC=CC21", "note": "(stereo not given)", "growth": "8.65% (active)"}
{"smiles": "Clc1ccccc1-c1cnn2cc(-c3ccccc3)cnc12", "growth": "96.2% (inactive)"}
{"smiles": "CCCCn1cnc2c(SCc3ccc([N+](=O)[O-])cc3)nc(N)nc21", "growth": "-42.6% (active)"}
{"smiles": "COc1cc(/C=C/C(=O)c2cccc(-n3cc(-c4ccccc4)[nH]c3=O)c2)ccc1O", "growth": "3.49% (active)"}
{"smiles": "O=C(Cc1ccccc1)c1ccc(O)c(Cl)c1", "growth": "-21.1% (active)"}
{"smiles": "Nc1c(C(=O)Nc2ccccc2)sc2nc3c(cc12)CN(Cc1ccccc1)CC3", "growth": "83% (inactive)"}
{"smiles": "Nc1ccc2ccc(NS(=O)(=O)N3CCCCC3)cc2c1", "growth": "2.41% (active)"}
{"smiles": "CCN1CCN(C(=O)[C@]23CC[C@@H](C)[C@H](C)[C@H]2C2=CC[C@@H]4[C@@]5(C)C/C(=C/c6cccc(OC)c6OC)C(=O)C(C)(C)[C@@H]5CC[C@@]4(C)[C@]2(C)CC3)CC1", "growth": "2.97% (active)"}
{"smiles": "CC1(C)N=C(N)N=C(N)N1c1cccc(CCc2ccccc2)c1", "growth": "32.4% (inactive)"}
{"smiles": "c1cnc2ccc3ncccc3c2c1", "growth": "98.9% (inactive)"}
{"smiles": "C=CCOC(=O)C1=C(C)N(CC)C(=O)NC1c1c(Cl)n(C)c2ccccc12", "note": "(stereo not given)", "growth": "99.2% (inactive)"}
{"smiles": "COc1ccc(Nc2ncc(Br)c(NCCCNC(=O)C3CCCC3)n2)cc1", "growth": "17% (inactive)"}
{"smiles": "O=C(Nn1c2c(sc1=NC1CC1)C(=O)c1ccccc1C2=O)c1cc2ccc1CCc1ccc(cc1)CC2", "growth": "2.39% (active)"}
{"smiles": "OCCNc1nc(Nc2ccc(C3=NN(c4cc(Cl)cc(Cl)c4)C(c4ccc(C(F)(F)F)cc4)C3)cc2)nc(N2CCOCC2)n1", "note": "(stereo not given)", "growth": "101% (inactive)"}
{"smiles": "C[C@]12CC[C@H]3[C@@H](CCC4=CC(=O)CC[C@@]43C)[C@@H]1CC[C@@H]2c1csc(N)n1", "growth": "0.82% (active)"}
{"smiles": "O=C1Nc2ccccc2C12CC(c1ccc(Cl)cc1)=NN2", "note": "(stereo not given)", "growth": "99.1% (inactive)"}
{"smiles": "Cc1sc2nc3c4ccccc4c(NCCCN(C)C)nn3c(=O)c2c1C", "growth": "-71% (active)"}
{"smiles": "O=S(=O)(Nc1ccc(Cl)c(Cl)c1)c1ccc(-c2cnc(C3CC3)o2)cc1", "growth": "18.6% (inactive)"}
{"smiles": "O=C(Nc1ccccc1O)c1ccc(CNC(=O)c2sccc2Nc2ccnc(C(F)(F)F)c2)cc1", "growth": "25.2% (inactive)"}
{"smiles": "O=C1C=CC(=O)N1c1cccc2c1CCCC2", "growth": "34.2% (inactive)"}
{"smiles": "COc1ccc(S(=O)(=O)NCCNc2nccc(-c3c(-c4cccc(N)c4)nc4sccn34)n2)cc1", "growth": "116% (inactive)"}
{"smiles": "COc1ccc(C2C3CCc4ccccc4C3=NN2C(=O)c2cc(OC)c(OC)c(OC)c2)cc1O", "note": "(stereo not given)", "growth": "84.7% (inactive)"}
{"smiles": "COc1ccc(-c2nc(SC(C)C)nc(NNC(N)=S)c2C#N)cc1", "growth": "14.3% (inactive)"}
{"smiles": "CCN1CCC[C@H]1c1cc(O)c2c(c1OC)C[C@H]1C[C@H]3[C@H](N)C(=O)C(C(N)=O)=C(O)[C@@]3(O)C(=O)C1=C2O", "growth": "-49.2% (active)"}
{"smiles": "O=C(CCn1cnc2c(cc(-c3ccccc3)n2-c2ccccc2)c1=O)Nc1ccc(F)cc1", "growth": "86.6% (inactive)"}
{"smiles": "CC(C)CSc1nc(NN)c(C#N)c(-c2ccc(F)cc2)n1", "growth": "94.4% (inactive)"}
{"smiles": "CC(=O)Nc1ccc(-n2c(O)c(/C=N/NC(=O)Cc3ccccc3Nc3c(Cl)cccc3Cl)sc2=S)cc1", "growth": "99% (inactive)"}
{"smiles": "O=C(O)c1ccc(-n2cc(/C=N/Nc3ccc(Cl)cc3)c(-c3ccc(F)c(F)c3)n2)cc1", "growth": "27.1% (inactive)"}
{"smiles": "Cc1ccc(N)cc1F", "growth": "120% (inactive)"}
{"smiles": "COc1ccc(NC(=O)c2sc3nc(C)c(C(=O)CCc4cccc(OC)c4)cc3c2N)cc1", "growth": "34.6% (inactive)"}
{"smiles": "CC(=O)O[C@H]1CC[C@@]2(C)C(=CC[C@@H]3[C@@H]2CC[C@]2(C)C(c4cccnc4)=CC[C@@H]32)C1", "growth": "4.36% (active)"}
{"smiles": "COc1ccccc1S(=O)(=O)Nc1ccc2c3c(cc(-c4cnn(C5CC5)c4)nc13)C(=O)N2C", "growth": "-10% (active)"}
{"smiles": "Cc1nc(/N=C(\\N)NC(=O)Nc2ccccc2Cl)sc1C", "growth": "3.77% (active)"}
{"smiles": "COc1cc(/C=C/C(=O)c2cccc(-n3cc(-c4cc(OC)c(OC)c(OC)c4)[nH]c3=O)c2)cc(OC)c1OC", "growth": "-18.5% (active)"}
